Laboratory results published in ChEMBL document CHEMBL3433997, “St. Jude Leishmania screening dataset” (2016).

Legend:
Type in all cases: functional
[1] = target: Solute carrier family 2, facilitated glucose transporter member 1 (Homo sapiens) (UniProt P11166); test: ST_JUDE_LEISH: Cytotoxicity at 2uM final concentration against transgenic Leishmania Mexicana promastigotes LmGLUT1 that are glucose transport deficient and complemented with the human glucose transporter GLUT1. Activity is measured by DNA content using SYBR green in vitro
[2] = target: Hexose transporter 1 (Plasmodium falciparum) (UniProt O97467); test: ST_JUDE_LEISH: Cytotoxicity at 2uM final concentration against transgenic Leishmania Mexicana promastigotes LmPfHT that are glucose transport deficient and complemented with the Plasmodium falciparum hexose transporter. Activity is measured by DNA content using SYBR green in vitro
[3] = target: Glucose transporter (Leishmania mexicana) (UniProt O61059); test: ST_JUDE_LEISH: Cytotoxicity at 2uM final concentration against transgenic Leishmania Mexicana promastigotes LmGT2 that are glucose transport deficient and complemented with the L. Mexicana glucose transporter 2. Activity is measured by DNA content using SYBR green in vitro

Sequence of Solute carrier family 2, facilitated glucose transporter member 1 (Homo sapiens) (P11166 whole entry): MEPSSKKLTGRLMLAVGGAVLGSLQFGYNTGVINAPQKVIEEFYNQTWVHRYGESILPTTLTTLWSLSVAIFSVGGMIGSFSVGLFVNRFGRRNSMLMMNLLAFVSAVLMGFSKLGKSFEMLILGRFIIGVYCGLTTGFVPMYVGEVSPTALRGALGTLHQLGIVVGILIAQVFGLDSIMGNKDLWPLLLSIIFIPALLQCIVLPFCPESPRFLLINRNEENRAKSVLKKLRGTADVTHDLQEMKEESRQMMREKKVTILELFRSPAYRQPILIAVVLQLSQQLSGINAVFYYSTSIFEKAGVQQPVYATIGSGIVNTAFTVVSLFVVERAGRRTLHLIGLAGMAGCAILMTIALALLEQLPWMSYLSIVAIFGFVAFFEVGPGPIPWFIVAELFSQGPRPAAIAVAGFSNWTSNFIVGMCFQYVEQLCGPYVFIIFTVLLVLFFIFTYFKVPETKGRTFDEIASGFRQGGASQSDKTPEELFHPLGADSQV

| Structure (SMILES) | inhibition [1] [%] | inhibition [2] [%] | inhibition [3] [%] |
| --- | --- | --- | --- |
| CCN(CC)CCN(Cc1ccc(-c2ccc(C(F)(F)F)cc2)cc1)C(=O)Cn1c(CCc2cc(F)c(F)cc2F)nc(=O)c2ccccc21 | 13.6 | 12.3 | 12.8 |
| O=C(Nc1ccc([N+](=O)[O-])cc1)Nc1cc(OCC(F)(F)F)cc(OCC(F)(F)F)c1 | 4.64 | 5.79 | 4.56 |
| CN(C)Cc1ccc2nc(-c3cccc(Cc4cc(Cl)ccc4OCc4ccc(Cl)cc4F)n3)[nH]c2c1 | -0.36 | -0.21 | -1.22 |
| O=C(Nc1ccc(S(=O)(=O)N2CCCCC2)cc1)c1cc(-c2ccccc2O)n[nH]1 | 11.8 | 12 | 10.8 |
